# Source: PubChem (several laboratories)
# NLRP3 yeast inh: NALP3 inflammasome inhibitors in reconstituted yeast, primary screen, luminescence, uHTS. Yeast reconstituted NLRP3/ASC/caspase-1, beta-gal luminescence, 24 h. inhibition, % at 10 µM. 330,000 tested, 0.39% active;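 active = inhibition of 50% or more; inactive = inhibition below 50%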;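 also: plate controls were induced DMSO wells for no effect and uninduced yeast grown without galactose for full effect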
# tim10-1 inh: growth inhibitors of tim10-1 mutant yeast, primary screen, luminescence, uHTS. inhibition, % at 20 µM. 330,000 tested, 2.2% active. S. cerevisiae tim10-1 ts strain growth, BacTiter-Glo, 24 h. AID 463190, 2010;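 active = inhibition of at least 40%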;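 also: mutant grown at 25 °C; 0% = DMSO wells with yeast and 100% = wells holding no yeast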
# SKKanGAS inh: S. pyogenes SKKanGAS growth inhibitors in kanamycin, primary screen, streptokinase expression inhibitor project, SKKanGAS strain, BacTiter-Glo luminescence; 6 h; inhibition, % at 7.5 µM; 300,000 tested, 1.3% active;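 active = mean replicate score, as percent of positive control median, at least 50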;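 also: strain carries kanamycin resistance gene driven by streptokinase promoter and grows in 40 µg/ml kanamycin; loss of luminescence reflects streptokinase promoter inhibition or plain growth inhibition; 0% = median of DMSO wells and 100% = positive control at its reference dose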
# TIM10 inh: growth inhibitors of isogenic TIM10 control yeast, primary screen, counter-screen for tim10-1 yeast inhibitor project, luminescence, uHTS. 330,000 tested, 1.4% active. S. cerevisiae TIM10 strain growth, BacTiter-Glo luminescence, 24 h. inhibition, % at 10 µM;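 active = inhibition of 40% or more at the single tested concentration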;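 also: wild-type TIM10 isogenic control strain grown at permissive 25 °C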
# tim23-1 inh: growth inhibitors of tim23-1 mutant yeast, primary screen, luminescence, uHTS; S. cerevisiae tim23-1 growth, BacTiter-Glo luminescence, 24 h; 330,000 tested, 1.3% active; inhibition, % at 20 µM;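 active = growth inhibition of the mutant yeast at or above 50%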;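 also: temperature-sensitive mutant grown at 25 °C; plate controls were DMSO-treated mutant yeast for no effect and medium wells lacking yeast for full effect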
# NALP1 inh: NALP1 inflammasome inhibitors in reconstituted yeast, colorimetric, S. cerevisiae, triplicate retest; 280,000 tested, 0.61% active; inhibition, % at 10 µM; AID 2071, 2009; S. cerevisiae NALP1/ASC/caspase-1 growth, X-gal OD620, 72 h; in the data active = inhibition mostly above about 24%, no sharp cut-off; inactive = mostly below about 32%
# tim10-1 confirm: growth inhibitors of tim10-1 mutant yeast, confirmation, single concentration, luminescence, S. cerevisiae; shares compounds with tim10-1 inh; S. cerevisiae tim10-1 ts strain growth, BacTiter-Glo, 24 h; inhibition, % at 20 µM; 7,400 tested, 56% active; AID 463213, 2010;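 active = inhibition of yeast growth at or above a set limit in either of two repeat tests at 20 µM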;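 also: tim10-1 mutant grown at permissive 25 °C to find synthetic lethal compounds; 0% = DMSO yeast wells and 100% = medium wells without yeast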
# tim10 confirm: growth inhibitors of wild-type TIM10 yeast, confirmation, counter-screen for tim10-1 synthetic lethality project, single concentration, luminescence, S. cerevisiae; shares compounds with TIM10 inh; S. cerevisiae tim10 strain growth, BacTiter-Glo luminescence, 24 h; 4,600 tested, 63% active; inhibition, % at 10 µM;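 active = inhibition of yeast growth at or above a set limit in either of two replicates at 10 µM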;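 also: this counterscreen used the strain with wild-type TIM10; 0% = yeast with DMSO and 100% = medium wells lacking yeast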
# Active calls of the source: *; . = no result shown. Shown are actives, neighbours in structure and some others; about 4.9% of the full set was active somewhere.
SMILES,NLRP3 yeast inh,tim10-1 inh,SKKanGAS inh,TIM10 inh,tim23-1 inh,NALP1 inh,tim10-1 confirm,tim10 confirm
CC1=C([N+](=O)[O-])C(c2ccc(Cl)cc2)NC(=O)N1C (stereo not given),-3,2,-5,-1,-2,18,.,.
O=C(Cn1c2ccc(F)cc2c2nc3n(c(=O)c21)CCS3)Nc1ccccc1F,0,51*,13,52*,17,-6,44*,42*
CCOc1ccc(C(=O)N2CCN(c3cccc(C)c3C)CC2)cc1,4,45*,-3,42*,43,-15,33*,32*
CC(=O)c1cc(Cl)ccc1OCC(=O)Nc1cccc(S(=O)(=O)N2CCCC2)c1,-9,6,.,3,-9,.,.,.
COC(C/C=C/C(=O)[C@H](C)OCc1ccccc1)OC,11,52*,-2,46*,47,.,48*,46*
O=C(/C=C/c1cccs1)c1ccc(Br)cc1,18,6,-7,17,13,-6,.,.
Cc1nc2ccccn2c1C(=O)/C=C/c1ccc(F)cc1,41,49*,3,40*,37,40,37*,43*
CC1CCN(C(=S)SCc2nc(N)nc(Nc3ccccc3)n2)CC1,21,41*,-3,43*,42,12,19,34*
CCOC(=O)N1CCN(S(=O)(=O)c2ccc(C(=O)N(CCN(CC)CC)c3nc4ccc(C)cc4s3)cc2)CC1,8,48*,2,40,31,18,35*,14
CCc1ccc(NC(=S)N2CCCCCCC2)cc1,11,42*,-1,41*,29,3,31,17
Cc1onc(-c2ccccc2)c1C(=O)O/N=C(\N)c1ccc([N+](=O)[O-])o1,24,50*,7,51*,34,-7,29,48*
CC1CCCCN1S(=O)(=O)c1ccc(NC(=O)c2ccco2)cc1 (stereo not given),10,53*,-1,42*,25,-6,36*,17
CCN(CC)C(=O)[C@H]1CC(CC(=O)NCCCn2ccnc2)C(=O)N2CCc3c([nH]c4ccc(OC)cc34)[C@]12C (stereo not given in full),.,14,.,-10,31,.,.,.
COc1ccc(/C=C2\SC(=O)N(CCNC(=O)C3=COCCO3)C2=O)cc1,7,-10,-7,-14,3,.,.,.
CCC(=O)Nc1cccc(C(=O)/C=C/c2ccc(F)cc2)c1,7,48*,-13,47*,32,4,43*,22
Cc1cc(C)c2nc(N3C(=O)C(O)=C(C(=O)c4ccco4)C3c3cccc(O)c3)sc2c1 (stereo not given),12,12,.,15,25,.,.,.
COCCn1c(C23CC4CC(CC(C4)C2)C3)n[nH]c1=S,22,30,1,26,27,2,.,.
COc1ccc(C2=CC(c3cc(OC)c(OC)c(OC)c3)NC(=S)N2)cc1 (stereo not given),0,15,6,20,-49,24,.,.
CCOC(=O)CSCC(=O)N1N=C(c2cccs2)CC1c1ccc(F)cc1 (stereo not given),6,47*,2,41*,42,28,34*,-11
COc1ccc2sc(-c3ccc(N(C)C)cc3)c(-c3cnc(OC)nc3)c2c1,15,14,.,11,25,.,.,.
CCOc1cc(C(=O)O/N=C(\N)c2ccc([N+](=O)[O-])cc2)cc(OCC)c1OCC,0,61*,5,46*,16,0,49*,42*
CCOC(=O)C1C(=O)C=C(c2ccc(Br)cc2)CC1c1ccco1 (stereo not given),16,21,5,35,31,-18,.,.
CC(=O)Nc1ccc2nc(NC(=O)c3cccs3)sc2c1,-1,24,-8,23,11,.,.,.
Cc1ccc(CSc2ncnc3ccccc23)cc1,42,12,30,0,12,10,.,.
CC1(C)CC(=O)c2cnc(N3CCN(c4ccccc4)CC3)nc2C1,-9,28,0,10,31,20,.,.
SMILES,NLRP3 yeast inh,tim10-1 inh,SKKanGAS inh,TIM10 inh,tim23-1 inh,NALP1 inh,tim10-1 confirm,tim10 confirm
CNc1cc(CSC)nc(SCc2ccc(Cl)cc2Cl)n1,41,49*,20,44*,48,33*,41*,37*
CCc1ccc(NC2=CC(=O)CC(c3ccco3)C2)cc1 (stereo not given),-4,42*,-7,41*,37,13,26,16
CCOc1ccc(NC(=S)c2ccc3ccccc3n2)cc1,30,23,-9,16,6,-1,.,.
COc1ccc(/C(C)=N/NC(=S)NCCc2ccccc2)cc1,21,41*,-14,47*,44,15,35*,13
CCC(=O)Nc1ccc(N2CCCCC2)c(C(=O)Nc2ccccc2C)c1,13,41*,18,40*,36,2,22,38*
CCCCNC(=S)N/N=C/c1ccc(C)s1,8,57*,25,58*,38,-4,42*,54*
Cc1ccccc1CNC(=O)c1ccc2nc(N3CCOCC3)sc2c1,13,-4,-7,-5,5,23,.,.
Oc1ccc(-c2csc(Nc3ncccn3)n2)c(O)c1,21,11,-16,8,4,4,.,.
COc1ccc(NC(=O)C2C(c3ccccc3)C2(Cl)Cl)cc1 (stereo not given),19,2,7,18,18,0,.,.
COC(C/C=C\C(=O)COCc1ccccc1)OC,12,37,11,20,18,.,.,.
Cc1c(Cl)cccc1NC(=S)N=Nc1c(O)n(CN2CCOCC2)c2ccccc12,36,59*,.,53*,40,11,49*,30*
O=C(Nc1ccc(OCC(F)(F)C(F)F)c(C(F)(F)F)c1)c1ccc(Cl)cc1,6,53*,92*,58*,30,.,35*,-10
COc1ccc(OC)c(C2C=C(C34CC5CC(CC(C5)C3)C4)NC(=S)N2)c1 (stereo not given),11,47*,52*,41*,36,29,25,-4
CCN(CC)c1ccc(N=Cc2ccccc2[N+](=O)[O-])cc1,35,17,3,4,32,33,.,.
